Data as given in PubChem BioAssay.
The source made the active and inactive calls. How the calls were made is not given here.

The molecules below were run against Protein kinase 7 (PK7), Plasmodium falciparum 3D7 (PF3D7_0213400) (UniProt Q7YTF7) (assay: inhibition of Plasmodium PK7 catalytic activity – biochemical, TCAMS antimalarial set, Kinase-Glo luminescence (AID 1159587)). Settings: recombinant PfPK7, Kinase-Glo ATP depletion luminescence.
Chain of Protein kinase 7 (PK7), Plasmodium falciparum 3D7 (PF3D7_0213400) (Q7YTF7 1-343): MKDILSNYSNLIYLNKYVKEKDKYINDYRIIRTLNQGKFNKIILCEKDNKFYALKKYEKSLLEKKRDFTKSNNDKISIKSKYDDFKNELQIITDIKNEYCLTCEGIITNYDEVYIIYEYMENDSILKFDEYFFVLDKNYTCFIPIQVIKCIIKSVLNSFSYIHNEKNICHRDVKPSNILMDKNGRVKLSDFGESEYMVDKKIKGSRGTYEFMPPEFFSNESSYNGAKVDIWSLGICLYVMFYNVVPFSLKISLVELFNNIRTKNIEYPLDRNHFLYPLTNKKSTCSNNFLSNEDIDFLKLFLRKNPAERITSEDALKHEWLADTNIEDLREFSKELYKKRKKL

outcome, inactive:
CC(C)c1ccc(CN2CCCCC(NC(=O)c3cc(-c4ccccc4Cl)cs3)C2)cc1 (stereo not given), Cc1cccc2[nH]c(-c3cccc(-c4cccc(CNCCCN5CCCC5=O)c4)c3)nc12, O=C(Nc1cccc(-c2cccc(-c3nc4ccccc4[nH]3)c2)c1)N[C@@H]1C[C@H]1c1ccccc1, O=C1C(c2ccccc2)=C(Nc2cc(Cl)cc(Cl)c2)c2ccccc21, O=C(NC1CC1)c1ccc(Cn2c(SCc3cccc(Cl)c3)nc3ccccc3c2=O)cc1, COc1ccc2nc(C)cc(NN=Cc3ccccc3Cl)c2c1, Clc1ccc2c(NCCNc3ccnc4cc(Cl)ccc34)ccnc2c1, O=C(Nc1cccc(CN2CCN(Cc3ccc(O)cc3)CC2)c1)c1ccc(Cl)c(Cl)c1, Cc1[nH]c(C)c(-c2ccc(CCc3ccc(N)cc3)cc2)c(=O)c1Cl, CC(CNC(=O)c1cc2c(Cl)cc(Cl)cc2[nH]1)CNc1cc(=O)c2ccccc2[nH]1 (stereo not given), C=C[C@H]1CN(CCCCCCC)CC[C@H]1CCN(C)c1ccnc2ccc(OC)cc12, Fc1ccc2ncc(Cl)c(CCN3CCC(NCc4cc5c(cn4)OCCO5)CC3)c2c1, CC(C)(C)c1ccc(N2C(N)=NC(N)=NC2(C)C)cc1, CCN(CC(C)O)C(=O)c1ccc(-c2ccc(-c3nc4c(C)cccc4[nH]3)cc2)cc1 (stereo not given), CN1CCC(C(=O)Nc2ccc(-c3cccc(-c4nc5ccc(C(F)(F)F)cc5[nH]4)c3)cc2)CC1, O=C1C(c2ccccc2)=C(Nc2ccc(Cl)cc2)c2ccccc21, Cc1cc(O)c(-c2cc(C(=O)Nc3cccnc3)[nH]n2)cc1C, CCCC(C)Nc1nc(C)cc(N[C@@H](CC(C)C)C(=O)NCc2ccc(C)cc2)n1 (stereo not given in full), O=C(NC1CC1)c1cnc(N2CCCC(c3ccccc3)C2)c(Cl)c1 (stereo not given), CCCCSc1c(CNCCCCCCNCc2ccc3ccccc3c2SCCCC)ccc2ccccc12, Cc1cccc2[nH]c(-c3ccc(-c4cccc(NC(=O)NCc5cccc(F)c5)c4)cc3)nc12, COc1ccc(CN(C)CCCSc2ccc(NC(=O)c3cccc4c(=O)cc(-c5ccccc5)[nH]c34)cc2)cc1OC, O=C(/C=C/c1ccc(Cl)c(Cl)c1)NCCCCCN1CCCN(C(=O)Nc2cccc(F)c2)CC1, NC(=O)COc1cccc2c1CCN(CCN1CCC(NC(=O)c3ccc(-c4ccc(Cl)cc4)cc3)CC1)C2, CN1CCC(NCc2cccc(-c3cccc(-c4nc5ccc(C(F)(F)F)cc5[nH]4)c3)c2)CC1, Cn1ncc2c3c(CCN4CCC(NCc5cc6c(cn5)OCCO6)CC4)c(Cl)cnc3ccc21, CC1(C)N=C(N)N=C(N)N1c1ccc2ccccc2c1, O=C(Nc1cc(Cl)ccc1O)c1ccc(Oc2ccc(C(=O)Nc3cc(Cl)ccc3O)cc2)cc1, FC(F)(F)c1cccc(CNCCCCCNCc2ccc(Cl)cc2)c1, CC(C)(C)c1ccc(CN2CCC(NC(=O)c3ccc(-c4ccccc4Cl)s3)CC2)cc1, CCc1cc2c(N)nc(N)nc2nc1-c1ccccc1, COc1ccc(CNCc2ccc(F)cc2)cc1-c1ccc(OC)c(S(=O)(=O)NCCN2CCCC2)c1, O=C(NCCc1ccc(Cl)c(Cl)c1)c1ccc(CNC(=O)c2ccc(O)c(-c3ccc(Cl)c(Cl)c3)c2)cc1, CCc1cn2c3c(cc(C(=O)N[C@@H](Cc4cc(F)cc(F)c4)[C@H](O)CNC4CC4)cc13)N(C)S(=O)(=O)CC2, O=C(NCCCCN1CC[C@@H]2c3cccc(O)c3CC[C@H]21)c1ccc(-c2ccccc2)cc1, CS(=O)(=O)c1ccc(CNCc2cccc(-c3cccc(-c4nc5ccc(F)cc5[nH]4)c3)c2)cc1, COc1cccc(CNC(=O)c2cnc(N3CCN(c4ccncc4)CC3)c(Cl)c2)c1, O=C(Cc1cnc[nH]1)Nc1ccc(-c2cccc(-c3nc4ccc(F)cc4[nH]3)c2)cc1, FC(F)(F)c1ccc2nccc(NN=Cc3ccc(Cl)cc3)c2c1, O=C(NCCCCN1CCC(c2ccc(OC(F)(F)F)cc2)CC1)c1ccc(NC(=O)c2ccc(Cl)cc2)cc1
